# Reference: PubChem BioAssay (NCATS)
# Records with an inconclusive call do not appear. Active and inactive are the calls of the source. Unless noted, calls come from the whole dose curve; as a rule, active = well fitted curve in the direction sought with a large enough effect; inconclusive = small, poorly fitted or top-dose-only effect, or another doubt; inactive = no such curve, though single readings can be large; an effect the other way counts as inactive or inconclusive.
# Key:
# [1] = Cytotoxicity counterscreen for NFkB agonists and antagonists (AID 624476); note: % is set by controls: 0 for no effect and ±100 for the full control effect
# [2] = qHTS Assay for Identification of Small Molecule Agonists for NFkB Signaling Pathway. (AID 624478);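 note: compounds tested together with TNF alpha at its EC50 of 10 pM; 0% is about no effect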
# Outline: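 Compounds were added with 10 pM TNF alpha (EC50 level) to ME-180 NFkB-bla cells in low-serum Opti-MEM and incubated 5 hrs at 37 C. Beta-lactamase FRET read-out used 405 nm excitation and 460 and 530 nm emission.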
# [3] = qHTS Assay for Identification of Small Molecule Antagonists for NFkB Signaling Pathway. (AID 624479; calls by dose curve;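 note: pathway stimulated with TNF alpha; % is set by controls: 0 for no effect and ±100 for the full control effect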)
# [4] = Cell Proliferation Assay against the TMD8 Cell Line (AID 651645); settings: TMD8 DLBCL cell line proliferation/viability; at 46.1 µM (top of the series);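 note: cells exposed to compound for 48 h before reading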
# Outline: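 Cell viability of the ABC DLBCL line TMD8 is measured by CellTiter-Glo luminescence following a 48-hour incubation with compound. Percent activity uses DMSO as 100% and 9.2 uM bortezomib (final) as 0%.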
# [5] = Cell Proliferation Assay against the HBL1 Cell Line (AID 651646); settings: HBL1 DLBCL cells; at 46.1 µM (top of the series);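 note: cells exposed to compound for 48 h before reading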
# Outline: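 CellTiter-Glo luminescence after 48 h compound exposure at 37C gives percent activity, with DMSO as 100% and 9.2 uM bortezomib final as 0%. Cells: 500 log-phase HBL1 per well, RPMI plus 5% FBS.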
# [6] = Cell Proliferation Assay against the TMD8 Cell Line (Caspase readout at 16 hrs) (AID 651712);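 note: 0% = DMSO and 100% = 9.2 µM bortezomib caspase activation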
# Excerpt: One class of targeted therapeutics showing early clinical success in killing of ABC DLBCL lines are small molecule inhibitors of the Bruton tyrosine kinase (BTK) 11. Thus, we chose to investigate what additional compounds, if any, would synergize with the BTK inhibitor Ibrutinib (PCI-32765).
# Prior to any combination assays, using an NCATS developed oncology compound library called the Mechanism of Interrogation Plate (MIPE), two well studied ABC DLBCL lines (TMD8 and HBL1) were screened using a cell viability assay (CellTiterGlo) and a 12-point titration series for each single agent. These initial experiments offered insight into the concentration range that offered the best coverage of activity and non-activity to assure relevant data is generated. […]
# A total of 500 log growing TMD8 cells are seeded per well in 5 uL of a RPMI with glutamine (or Glutamax), without phenol red plus 5% FBS and 1X Pen/Strep into 1536 -solid white high base tissue culture treated Greiner One Bio Plates (789173-F) using a multidrop combi dispenser and a small sterile cassette. […] The plates are then spun at 1000 rpms to remove bubbles and incubated for 15 minutes at room temperature before read on a ViewLux using a luminescent filter with a 10 second exposure. The relative luciferase units are used to calculated percent activity using DMSO as 0% and Bortezomib as 100%.
# [7] = Cell Proliferation Assay against the TMD8 Cell Line (Caspase readout at 8 hrs) (AID 651713);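 note: 0% = DMSO and 100% = 9.2 µM bortezomib caspase signal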
# Outline: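 Apoptosis read-out: Caspase-Glo luminescence after 8 h compound exposure of TMD8 lymphoma cells at 37C, 5% CO2. Signals were normalized as percent activity between DMSO and bortezomib (9.2 uM final) controls.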
compound,measurement,setting,value
O=P1(N(CCCl)CCCl)NCCCO1 (configuration not stated),outcome,[1],inactive
same,outcome,[2],inactive
same,outcome,[3],inactive
same,viability (% of control),[4],114%
same,"viability, percent of control",[5],108%
same,outcome,[6],inactive
same,outcome,[7],inactive
